Results reported in PubChem BioAssay AID933 (National Center for Advancing Translational Sciences (NCATS), 2007).
Records with an inconclusive call do not appear. Where a call stands in place of a potency, no number is given. Unmarked numbers belong to inactive results. Active and inactive are the calls of the source. Calls come from the whole dose curve; as a rule, active = well fitted activation curve with a large enough effect in the signal ratio, with a control signal flat; inconclusive = small, poorly fitted or top-dose-only effect, or a change in a side signal; inactive = flat fitted curve, though single readings scatter; the % refers to the signal ratio.

Biological target: Thyrotropin receptor (Homo sapiens) (UniProt P16473)
Test: Secondary Concentration-Response Assay for Agonists of the Thyroid Stimulating Hormone Receptor: HTRF Activity Detection;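 for activation: HEK 293 cells stably expressing human TSHR with RO 20-1724 phosphodiesterase inhibitor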
Procedure, shortened: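 Orthogonal confirmation in a separate TSHR-transfected HEK 293 line: cells in medium with 10 % FCS and 100 uM RO 20-1724 got compound for 30 min at room temperature. cAMP was measured by HTRF (d2-cAMP/anti-cAMP antibody), 615/660 nm emission.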
Potency is the fitted concentration of half-maximal effect.

Sequence of Thyrotropin receptor (Homo sapiens) (P16473 whole entry, looked up): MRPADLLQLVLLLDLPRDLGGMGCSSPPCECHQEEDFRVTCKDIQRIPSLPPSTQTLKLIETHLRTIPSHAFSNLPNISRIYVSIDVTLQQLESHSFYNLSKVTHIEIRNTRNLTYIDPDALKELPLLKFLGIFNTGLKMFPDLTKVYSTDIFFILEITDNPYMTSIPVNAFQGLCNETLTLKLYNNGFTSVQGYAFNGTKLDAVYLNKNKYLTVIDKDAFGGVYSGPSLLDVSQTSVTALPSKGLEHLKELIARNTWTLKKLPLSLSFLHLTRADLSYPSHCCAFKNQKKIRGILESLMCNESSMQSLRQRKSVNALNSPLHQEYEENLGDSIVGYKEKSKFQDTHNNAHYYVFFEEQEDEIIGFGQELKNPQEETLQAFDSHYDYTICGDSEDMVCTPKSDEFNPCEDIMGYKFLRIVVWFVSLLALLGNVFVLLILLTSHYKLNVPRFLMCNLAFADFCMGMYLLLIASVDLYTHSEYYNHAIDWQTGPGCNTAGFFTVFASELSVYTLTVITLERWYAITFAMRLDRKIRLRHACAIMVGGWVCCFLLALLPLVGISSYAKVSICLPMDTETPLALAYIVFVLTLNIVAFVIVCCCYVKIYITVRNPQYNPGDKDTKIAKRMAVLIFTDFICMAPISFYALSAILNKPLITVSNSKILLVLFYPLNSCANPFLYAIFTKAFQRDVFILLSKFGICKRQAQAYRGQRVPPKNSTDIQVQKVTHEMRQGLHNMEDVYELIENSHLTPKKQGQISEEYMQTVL

Row | SMILES | Potency | activation
1 | NC(=O)c1nsc(C(=O)N(CC(=O)NC2CCCC2)Cc2ccc3c(c2)OCO3)c1N | inactive | 
2 | COc1ccc(C(=O)O)cc1COc1ccc(NC(C)=O)cc1 | inactive | 
3 | COc1ccc(-c2nc3ccccc3c(=O)n2Cc2ccccc2)cc1OCc1ccc(NC(C)=O)cc1 | inactive | 
4 | COc1ccc(CNCc2ccccc2)cc1COc1ccc(NC(C)=O)cc1 | inactive | 
5 | COc1ccc(CN(Cc2ccccc2)C(=O)c2ccc(O)cc2)cc1COc1ccc(NC(C)=O)cc1 | 28.2 µM (active) | 
6 | COc1ccc(C2Nc3ccccc3C(=O)N2Cc2ccccc2)cc1COc1ccc(F)cc1 (centres undefined) | inactive | 
7 | COc1ccc(C2Nc3ccccc3C(=O)N2Cc2ccccc2)cc1COc1ccc(NC(=O)c2ccccc2)cc1 (centres undefined) | inactive | 
8 | COc1ccc(C2Nc3ccccc3C(=O)N2Cc2cccc(C(F)(F)F)c2)cc1COc1ccc(NC(C)=O)cc1 (centres undefined) | 4.47 µM (active) | 
9 | COc1ccc(C2Nc3ccccc3C(=O)N2Cc2ccco2)cc1 (centres undefined) | inactive | 
10 | COc1cc(C2Nc3ccccc3C(=O)N2c2ccc(Cl)cc2)c(Cl)cc1OCC(=O)O (centres undefined) | inactive | 
11 | CCOC(=O)COc1c(OC)cc(Cl)cc1C1Nc2ccccc2C(=O)N1c1ccc(F)cc1 (centres undefined) | inactive | 
12 | COc1ccc(CN2C(=O)N(c3ccccc3)C(=O)C2c2ccccc2)cc1COc1ccc(NC(C)=O)cc1 (centres undefined) | inactive | 
13 | CC1=CCC2C(=O)N(c3ccc(Br)cc3C)C(=O)C2C1 (centres undefined) |  | 0.113% [at 0.00035 µM]
14 | Cc1cc(C)n(S(=O)(=O)c2cc(C(=O)O)c(Cl)cc2Cl)n1 |  | -0.754% [at 0.00035 µM]
